Assay [1] in a line: modulation of C. elegans fzo-1 (AID 1259413).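 Note: fzo-1 mutant C. elegans worms in liquid wells.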 The conditions noted are these: C. elegans fzo-1 modulator screen, mean read-out; stronger effect = higher value.
Assay [2] has as its target Protein kinase 7 (PK7), Plasmodium falciparum 3D7 (PF3D7_0213400) (UniProt Q7YTF7). Kind of assay: inhibition of Plasmodium PK7 catalytic activity – biochemical, TCAMS antimalarial set, Kinase-Glo luminescence (AID 1159587). Conditions: recombinant PfPK7, Kinase-Glo ATP depletion luminescence.
Assay [3] has as its target Calcium-dependent protein kinase 4 (Plasmodium falciparum (isolate 3D7)) (UniProt Q8IBS5). Kind of assay: PfCDPK4 kinase inhibitors, biochemical, TCAMS library (AID 1159588; cut-off not given, nearly all actives have IC50 up to about 0.91 µM). The conditions noted are these: recombinant PfCDPK4, Kinase-Glo ATP depletion luminescence.
Assay [4] is described as follows: growth inhibition of DIPG glioma cells, dose response, cell-based, SU-DIPG-XVII, MIPE5.0, CellTiter-Glo, qHTS (AID 1347060; cut-off not given, nearly all actives have AC50 up to about 26 µM;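 note: cells exposed to compound for 48 hours before viability readout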). Conditions: SU-DIPG-XVII viability, CellTiter-Glo ATP luminescence.
Assay [5] in a line: growth inhibition of DIPG glioma cells, dose response, cell-based, SU-DIPG-XIII, MIPE4.0, CellTiter-Glo, qHTS (AID 1347061; cut-off not given, nearly all actives have AC50 up to about 37 µM;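 note: cells exposed to compound for 48 hours before readout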). The conditions noted are these: SU-DIPG-XIII viability, CellTiter-Glo ATP luminescence.
The nature of assay [6]: growth inhibition of DIPG glioma cells, dose response, cell-based, JHH-DIPG-1, MIPE4.0, CellTiter-Glo, qHTS (AID 1347062; cut-off not given, nearly all actives have AC50 up to about 27 µM;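 note: cells exposed to compound for two days before readout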). The conditions noted are these: JHH-DIPG-1 viability, CellTiter-Glo ATP luminescence.
Assay [7] is described as follows: growth inhibition of DIPG glioma cells, dose response, cell-based, SU-DIPG-XIII, MIPE5.0, CellTiter-Glo, qHTS (AID 1347064; cut-off not given, nearly all actives have AC50 up to about 23 µM;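 note: cells exposed to compound for 48 hours before the viability read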). The conditions noted are these: SU-DIPG-XIII viability, CellTiter-Glo ATP luminescence.
Assay [8] can be described thus: differential killing of epithelial or mesenchymal cells, primary screen, imaging, PC-3E GFP, TEM4-18 mCherry, co-culture (AID 1345086;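 active = compounds killing one labelled cell type while sparing the other, by normalised counts and ratio limits, not self-fluorescent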;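 for all read-outs here: cells exposed to compound for 72 h before imaging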;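 for red/green cell ratio (normalised): normalised mesenchymal count divided by normalised epithelial count so high means epithelial killing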). Conditions: imaging cell counts, at 1 µM; for red/green cell ratio (normalised): actives lie on both sides, counts scaled to control wells, 1 = unselective.
For assay [9], the system named is Aerobactin synthetase IucA (Klebsiella pneumoniae). The assay can be described thus: IucA aerobactin synthetase inhibitors, biochemical, Tocris library, absorbance (AID 1345561).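 Note: 100% = enzyme without compound and 0% = no enzyme.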 Conditions: purified IucA enzyme assay, absorbance (OD) read-out; stronger effect = lower value;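 tested at 8 µM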.
The mark [10] stands for this setting: measured here: epithelial PC-3E GFP cell survival.
The mark [11] stands for this setting: measured here: mesenchymal TEM4-18 mCherry cell survival.

Values joined by “and” are separate entries in the source; they are usually repeats but may differ in a detail not shown here. Identical values can stand only once. Records with an inconclusive call do not appear. For part of these data: Entries with a potency or affinity are not part of this list. Active and inactive are the calls of the source. Unless noted, the rule behind the calls is not given here. Starred links: 1 amine or outer side, 2 acyl side, 3 side chain; linkers in the order of their positions; H or OH if unused. Positions of bridges follow the written chain, without caps; N, C: chain ends. Non-standard residues stand in square brackets, D forms with d. Residues, ends and D or L forms follow the SMILES beside them. Chains are numbered I, II in the order given. Actinocin(9to1) = Cc1c2oc3c(C)ccc(C(=O)[*:1])c3nc-2c(C(=O)[*:2])c(N)c1=O; NMeV = CN[C@H](C(=O)O)C(C)C; Sar = CNCC(=O)O

Sequence of Protein kinase 7 (PK7), Plasmodium falciparum 3D7 (PF3D7_0213400) (Q7YTF7 1-343): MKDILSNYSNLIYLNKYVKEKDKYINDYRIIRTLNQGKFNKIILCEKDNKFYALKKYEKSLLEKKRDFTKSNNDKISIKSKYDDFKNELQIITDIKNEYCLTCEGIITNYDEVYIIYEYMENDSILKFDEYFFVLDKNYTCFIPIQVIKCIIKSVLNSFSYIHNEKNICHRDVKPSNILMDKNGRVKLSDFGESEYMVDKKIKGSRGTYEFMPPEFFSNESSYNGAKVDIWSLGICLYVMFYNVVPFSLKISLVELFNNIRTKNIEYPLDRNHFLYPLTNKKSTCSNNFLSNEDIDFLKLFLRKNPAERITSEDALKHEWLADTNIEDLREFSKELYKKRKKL
Sequence of Calcium-dependent protein kinase 4 (Plasmodium falciparum (isolate 3D7)) (Q8IBS5 whole entry, looked up): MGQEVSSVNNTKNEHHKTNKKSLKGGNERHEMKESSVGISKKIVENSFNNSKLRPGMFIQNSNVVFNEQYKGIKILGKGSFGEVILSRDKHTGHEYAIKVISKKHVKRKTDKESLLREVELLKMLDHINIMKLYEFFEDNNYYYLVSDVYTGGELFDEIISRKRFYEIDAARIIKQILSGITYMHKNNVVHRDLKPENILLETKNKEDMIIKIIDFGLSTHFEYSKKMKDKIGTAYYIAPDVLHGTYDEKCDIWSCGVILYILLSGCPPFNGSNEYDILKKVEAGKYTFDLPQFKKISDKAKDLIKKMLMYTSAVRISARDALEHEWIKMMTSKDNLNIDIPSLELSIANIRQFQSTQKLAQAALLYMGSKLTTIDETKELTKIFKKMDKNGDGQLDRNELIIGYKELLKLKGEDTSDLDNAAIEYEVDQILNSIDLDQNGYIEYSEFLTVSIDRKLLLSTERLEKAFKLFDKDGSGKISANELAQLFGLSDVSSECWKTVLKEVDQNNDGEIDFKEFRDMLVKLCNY

Take `CCOC(=O)C1=C(C)NC(C)=C(C(=O)OCC)C1c1ccccc1/C=C/C(=O)OC(C)(C)C`: the mean signal in [1] is 249 (inactive).
Turning to `CN(C)CC[C@@H](c1ccc(Cl)cc1)c1ccccn1`, the mean signal in assay [1] is 251 (inactive).
Same read-out and setting: next, `CC(=O)Nc1ccc(CC(=O)O)cc1`: 292 (inactive); `Cc1c2oc3c(C)ccc(C(=O)N[C@@H]4C(=O)N[C@H](C(C)C)C(=O)N5CCC[C@H]5C(=O)N(C)CC(=O)N(C)[C@@H](C(C)C)C(=O)O[C@@H]4C)c3nc-2c(C(=O)N[C@@H]2C(=O)N[C@H](C(C)C)C(=O)N3CCC[C@H]3C(=O)N(C)CC(=O)N(C)[C@@H](C(C)C)C(=O)O[C@@H]2C)c(N)c1=O` (I: T[dV]P[Sar][NMeV] / II: T[dV]P[Sar][NMeV]; ester I:1-I:C, II:1-II:C; linker I:N-II:N via Actinocin(9to1)): 256 (inactive); `COc1cc(C)nc(-n2nc(C)cc2OC)n1`: 243 (inactive).
Regarding `COc1cc2c(Nc3ccc(Br)cc3F)ncnc2cc1OCC1CCN(C)CC1`, the outcome in [2] and in assay [3] was inactive. Further, the AC50 in [4] is 6.61 µM (active); in assay [5], 3.72 µM (active); in assay [6] it was 16.6 µM (active); in assay [7] it was 18.6 µM (active).
`CC(C(=O)O)c1ccc(CC2CCCC2=O)cc1` (centres undefined): the mean signal in assay [1] was 276 (inactive).
On to `CCOc1ccc2nc3cc(N)ccc3c(N)c2c1`, for which the outcome in [2] and in assay [3] was inactive. Moreover, the red/green cell ratio (normalised) in assay [8] is 1.04 (inactive). For the same compound, the normalised cell number in assay [8] (setting [10]) worked out at 0.62; in assay [8] (setting [11]) it was 0.65.
For the compound `CC(C)(C)C(O)/C=C/c1ccc2c(c1)OCO2` (centres undefined), the mean signal in [1] is 280 (inactive).
Same read-out and setting: the result for `Nc1c2c(nc3c1CCC3)CCCC2` reads 275 (inactive); that for `CO[C@H]1C=CO[C@@]2(C)Oc3c(C)c(O)c4c(O)c(c(/C=N/N5CCN(C)CC5)c(O)c4c3C2=O)NC(=O)/C(C)=C\C=C[C@H](C)[C@H](O)[C@@H](C)[C@@H](O)[C@@H](C)[C@H](OC(C)=O)[C@@H]1C`, 243 (inactive).
In the case of `CCN1CC(CCN2CCOCC2)C(c2ccccc2)(c2ccccc2)C1=O` (centres undefined), in assay [1], the mean signal is 250 (inactive).
Turning to `CN(C)CC[C@@H](c1ccc(Br)cc1)c1ccccn1`, in [1], the mean signal is 234 (inactive).
Turning to `COc1cc2c(cc1OC)-c1cc(=Nc3c(C)cc(C)cc3C)n(C)c(=O)n1CC2`, the outcome in [2] and in assay [3] was inactive. Also, the remaining activity in assay [9] is 110% (inactive).
Take `NCC1CCC(C(=O)Oc2ccc(CCC(=O)O)cc2)CC1` (centres undefined): in assay [1], the mean signal was 243 (inactive).
With `O=C(Nc1cccc(C2=NCCN2)c1)Nc1cccc(C2=NCCN2)c1`, the result in assay [2] and in assay [3] was inactive.
In the case of `CNCC(O)c1ccc(O)c(O)c1` (centres undefined), in [1], the mean signal is 245 (inactive).
For the compound `O=C1[C@H]2CCCC[C@H]2C(=O)N1CCCCN1CCN(c2nsc3ccccc23)CC1`, the mean signal in [1] was 254 (inactive).
`CC1(C)S[C@@H]2[C@H](N=CN3CCCCCC3)C(=O)N2[C@H]1C(=O)O`: the mean signal in assay [1] was 245 (inactive).
Consider `COCc1c(C(C)C)nc(C(C)C)c(/C=C/[C@@H](O)C[C@@H](O)CC(=O)O)c1-c1ccc(F)cc1`, for which the mean signal in assay [1] is 232 (inactive).
For `O=c1c(-c2ccccc2)c1-c1ccccc1`, the mean signal in [1] was 254 (inactive).
Regarding `Cc1nc(N)nc(N)c1-c1ccc(Cl)c(Cl)c1`, the result in assay [2] and in assay [3] was inactive.
For `O=C1c2cccc3c2[C@H](CCC3)CN1[C@@H]1CN2CCC1CC2`, the mean signal in assay [1] is 244 (inactive).
As for `CN(Cc1cnc2nc(N)nc(N)c2n1)c1ccc(C(=O)N[C@@H](CCC(=O)O)C(=O)O)cc1`, the result in assay [2], in assay [3] and in assay [5] was inactive. Further, the mean signal in assay [1] was 204 (inactive). The remaining activity in assay [9] was 114% (inactive).
Turning to `CCCCc1ccc2nc(NC(=O)OC)[nH]c2c1`, the result in assay [2] and in assay [3] was inactive. In assay [4], the AC50 was 0.186 µM (active).
Consider `CCCc1c(OCCCCc2nn[nH]n2)ccc(C(C)=O)c1O`, for which, in assay [1], the mean signal is 231 (inactive).
For the compound `CCN(CC)Cc1cc(Nc2ccnc3cc(Cl)ccc23)ccc1O`, the result in assay [2] and in assay [3] was inactive.
As for `CN1CCN(C2=Nc3cc(F)ccc3Cc3ccccc32)CC1`, in [1], the mean signal was 248 (inactive).
On to `CCCCCCCC/C=C\CCCCCCCC(=O)NCc1ccc(O)c(OC)c1`, for which the outcome in [2] and in [3] was inactive. Moreover, the remaining activity in assay [9] was 100% (inactive).
Consider `NC(N)=Nc1nc(CSCC/C(N)=N/S(N)(=O)=O)cs1`, for which the mean signal in assay [1] was 276 (inactive).
For the compound `COC(=O)C1=C(C)NC(C)=C(C(=O)O[C@@H]2CCCN(Cc3ccccc3)C2)[C@@H]1c1cccc([N+](=O)[O-])c1`, the mean signal in assay [1] was 249 (inactive).
For the compound `COc1cc(C)c(Cc2cnc(N)nc2N)cc1OC`, the mean signal in assay [1] was 249 (inactive).
Turning to `Cc1[nH]cnc1CN1CCc2c(c3ccccc3n2C)C1=O`, in assay [1], the mean signal was 241 (inactive).
On to `OCc1cccnc1`, for which, in [1], the mean signal was 224 (inactive).
Turning to `C[C@H](NC(CCc1ccccc1)C(=O)O)C(=O)N1CCC[C@H]1C(=O)O` (some centres undefined), the mean signal in [1] was 226 (inactive).
Turning to `CCCN1CCCC[C@H]1C(=O)Nc1c(C)cccc1C`, the mean signal in assay [1] is 274 (inactive).
On the same count and under the same terms, the result for `COC(=O)CCc1ccc(OCC(O)CNC(C)C)cc1` (centres undefined) reads 266 (inactive); that for `COc1cc(C(=O)NC2CCCNC2)cc(OC)c1OC` (centres undefined), 236 (inactive); that for `CC(C)(O)c1ccccc1CC[C@@H](SCC1(CC(=O)O)CC1)c1cccc(/C=C/c2ccc3ccc(Cl)cc3n2)c1`, 259 (inactive).
Consider `Clc1ccc2c(c1)CCc1cccnc1C2=C1CCNCC1`, for which the mean signal in assay [1] is 228 (inactive). Further, the red/green cell ratio (normalised) in assay [8] is 0.84 (inactive) and 1.39 (inactive). The normalised cell number in assay [8] (setting [10]) is 1.16 and 0.83; in assay [8] (setting [11]), 0.98 and 1.15.
On to `CCOC(=O)C1=C(C)NC(C)=C(C(=O)OC)C1c1cccc(Cl)c1Cl` (centres undefined), for which, in assay [1], the mean signal is 217 (inactive). Besides, the red/green cell ratio (normalised) in assay [8] was 1.08 (inactive). Moreover, the normalised cell number in assay [8] (setting [10]) is 1.11; in [8] (setting [11]), 1.2.
Regarding `CCc1c(C)[nH]c2c1C(=O)C(CN1CCOCC1)CC2` (centres undefined), the mean signal in assay [1] is 257 (inactive). In addition, the red/green cell ratio (normalised) in [8] was 1.03 (inactive). In addition, the normalised cell number in assay [8] (setting [10]) came to 0.94; in assay [8] (setting [11]), 0.96.
For `O=C(CCNNC(=O)c1ccncc1)NCc1ccccc1`, the mean signal in [1] is 273 (inactive). The red/green cell ratio (normalised) in [8] was 1.02 (inactive). Also, the normalised cell number in assay [8] (setting [10]) was found to be 1.02; in [8] (setting [11]) it was 1.04.
Take `COC(=O)C1=C(C)NC(C)=C(C(=O)OCC(C)C)C1c1ccccc1[N+](=O)[O-]` (centres undefined): the mean signal in [1] was 228 (inactive). The red/green cell ratio (normalised) in [8] is 0.97 (inactive). Further, the normalised cell number in [8] (setting [10]) worked out at 1.11; in assay [8] (setting [11]), 1.08.
As for `CCc1nn(CCCN2CCN(c3cccc(Cl)c3)CC2)c(=O)n1CCOc1ccccc1`, the mean signal in [1] was 239 (inactive). Further, the red/green cell ratio (normalised) in assay [8] was 1.11 (inactive). The normalised cell number was found to be 0.96 in assay [8] (setting [10]) and 1.06 in [8] (setting [11]). The remaining activity in assay [9] was 104% (inactive).
On to `Nc1nc2c(ncn2CCC(CO)CO)c(=O)[nH]1`, for which the mean signal in assay [1] is 282 (inactive). The red/green cell ratio (normalised) in assay [8] was 1 (inactive). The normalised cell number in assay [8] (setting [10]) and in assay [8] (setting [11]) was 0.96 each time.
`CN1CCCCC1CCN1c2ccccc2Sc2ccc(S(C)=O)cc21` (centres undefined): the mean signal in [1] was 243 (inactive). Besides, the red/green cell ratio (normalised) in [8] is 1.05 (inactive). The normalised cell number in assay [8] (setting [10]) is 1.11; in [8] (setting [11]) it was 1.16.
With `O=C1CC2(CCCC2)CC(=O)N1CCCCN1CCN(c2ncccn2)CC1`, the mean signal in assay [1] was 228 (inactive). Moreover, in assay [8], the red/green cell ratio (normalised) was 1.04 (inactive). In addition, the figures for the normalised cell number in assay [8] (setting [10]) and in [8] (setting [11]) were 1.05 and 1.09, respectively. In addition, the remaining activity in [9] was 109% (inactive).

For the origin of these results see PubChem BioAssay.
